# Laboratory results published in PubChem BioAssay AID1159580 (chemical genetic matrix, 2015).
# In all, about 5,500 compounds went through this assay and about 2,000 (36%) were called active. Roughly 18% stayed inconclusive and do not appear here. Some of the results follow. A number with no mark means an inactive call. Cut-off read from the data, not from the text of the source: active = normalized growth mostly below about 0.91 (no sharp cut-off); inconclusive = no clear call, values can overlap the other calls; inactive = mostly above about 0.92.
# Assay: chemical genetic growth profiling, strain panel (AID 1159580);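 note: tested at 20 µM; growth read once vehicle control cultures reached saturation at 30 °C; 1 = growth at the plate median or of vehicle wells; lower values mean less growth of the strain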
# Details: growth OD
# [1] = S. cerevisiae deletion strains, locus YAL013W, strain DEP1, hits give low values
# [2] = S. cerevisiae deletion strains, locus YBR229C, strain ROT2, hits give low values
# [3] = S. cerevisiae deletion strains, locus YDL101C, strain DUN1, hits give low values
# [4] = S. cerevisiae deletion strains, locus YDL134C, strain PPH21, hits give low values
# [5] = S. cerevisiae deletion strains, locus YDR150W, strain NUM1, hits give low values
# [6] = S. cerevisiae deletion strains, locus YEL061C, strain CIN8, hits give low values
# [7] = S. cerevisiae deletion strains, locus YGR078C, strain PAC10, hits give low values
# [8] = S. cerevisiae deletion strains, locus YGR229C, strain SMI1, hits give low values
# [9] = S. cerevisiae deletion strains, locus YHR030C, strain SLT2, hits give low values
# [10] = S. cerevisiae deletion strains, locus YHR087W, strain rtc3, hits give low values
# [11] = S. cerevisiae deletion strains, locus YJR043C, strain POL32, hits give low values
# [12] = S. cerevisiae deletion strains, locus YJR075W, strain HOC1, hits give low values
# [13] = S. cerevisiae deletion strains, locus YLR039C, strain RIC1, hits give low values
# [14] = S. cerevisiae deletion strains, locus YLR058C, strain SHM2 (second series), hits give low values
# [15] = S. cerevisiae deletion strains, locus YLR085C, strain ARP6, hits give low values
# [16] = S. cerevisiae deletion strains, locus YLR262C, strain YPT6, hits give low values
# [17] = S. cerevisiae deletion strains, locus YML094W, strain GIM5, hits give low values
# [18] = S. cerevisiae deletion strains, locus YMR219W, strain ESC1, hits give low values
# [19] = S. cerevisiae deletion strains, locus YMR263W, strain SAP30, hits give low values
# [20] = S. cerevisiae deletion strains, locus YNL153C, strain GIM3, hits give low values
# [21] = S. cerevisiae deletion strains, locus YNL298W, strain CLA4 (second series), hits give low values
# [22] = S. cerevisiae deletion strains, locus YNL322C, strain KRE1, hits give low values
# [23] = S. cerevisiae deletion strains, locus YNR030W, strain Alg12, hits give low values
# [24] = S. cerevisiae deletion strains, locus YPL055C, strain LGE1, hits give low values
# [25] = S. cerevisiae deletion strains, locus YPL241C, strain CIN2, hits give low values
# [26] = S. cerevisiae deletion strains, locus YPR135W, strain CTF4, hits give low values
compound,measurement,setting,value
CCN1CN=C(SCc2ccc(C)cc2)NC1,normalized growth,[1],0.986
same,normalized growth,[2],0.992
same,normalized growth,[3],0.991
same,normalized growth,[4],1
same,normalized growth,[5],0.932
same,normalized growth,[6],0.997
same,normalized growth,[7],0.983
same,normalized growth,[8],1
same,normalized growth,[9],0.915
same,normalized growth,[10],0.968
same,normalized growth,[11],0.976
same,normalized growth,[12],0.986
same,normalized growth,[13],0.977
same,normalized growth,[14],0.977
same,normalized growth,[15],0.997
same,normalized growth,[16],0.974
same,normalized growth,[17],0.998
same,normalized growth,[18],0.994
same,normalized growth,[19],0.974
same,normalized growth,"S. cerevisiae deletion strains, locus YMR307W, strain GAS1, hits give low values",1.05
same,normalized growth,[20],0.98
same,normalized growth,[21],0.975
same,normalized growth,[22],0.994
same,normalized growth,[23],0.986
same,normalized growth,[24],0.947
same,normalized growth,[25],0.978
same,normalized growth,[26],0.904
COc1cc(NC(=O)NS(=O)(=O)c2ccc(C)cc2)cc(C(F)(F)F)c1,normalized growth,[1],0.991
same,normalized growth,[2],0.995
same,normalized growth,"S. cerevisiae deletion strains, locus YCL061C, strain MRC1, hits give low values",0.987
same,normalized growth,[3],0.99
same,normalized growth,[4],1
same,normalized growth,[5],0.91
same,normalized growth,[6],1.02
same,normalized growth,[7],0.995
same,normalized growth,[8],0.996
same,normalized growth,[9],1.1
same,normalized growth,[10],0.994
same,normalized growth,[11],0.998
same,normalized growth,[12],0.965
same,normalized growth,[13],0.925
same,normalized growth,[14],0.999
same,normalized growth,[15],1.05
same,normalized growth,[16],0.907
same,normalized growth,[17],1.01
same,normalized growth,[18],0.997
same,normalized growth,[19],1
same,normalized growth,[20],0.995
same,normalized growth,[21],1.03
same,normalized growth,[22],0.986
same,normalized growth,[23],1.03
same,normalized growth,"S. cerevisiae deletion strains, locus YOL006C, strain TOP1, hits give low values",1.06
same,normalized growth,[24],0.966
same,normalized growth,[25],1.11
same,normalized growth,[26],1.02
same,normalized growth,"S. cerevisiae strains, strain wild type, hits give low values",1
COc1cc(NC(=S)Nc2ccccc2OC(F)(F)F)cc(C(F)(F)F)c1,normalized growth,"S. cerevisiae deletion strains, locus YAR019C, strain CDC15, hits give low values",0.969
same,normalized growth,"S. cerevisiae deletion strains, locus YBL105C, strain PKC1, hits give low values",0.977
same,normalized growth,"S. cerevisiae deletion strains, locus YBR135W, strain CKS1, hits give low values",0.977
same,normalized growth,"S. cerevisiae deletion strains, locus YBR136W, strain MEC1, hits give low values",0.975
same,normalized growth,"S. cerevisiae deletion strains, locus YBR160W, strain CDC28, hits give low values",0.972
same,normalized growth,"S. cerevisiae deletion strains, locus YDL017W, strain CDC7, hits give low values",0.982
same,normalized growth,"S. cerevisiae deletion strains, locus YDL028C, strain MPS1, hits give low values",0.962
same,normalized growth,[3],0.99
same,normalized growth,"S. cerevisiae deletion strains, locus YDL108W, strain KIN28, hits give low values",0.965
same,normalized growth,"S. cerevisiae deletion strains, locus YDL132W, strain cdc53, hits give low values",0.974
same,normalized growth,"S. cerevisiae deletion strains, locus YDL214C, strain PRR2, hits give low values",0.937
same,normalized growth,"S. cerevisiae deletion strains, locus YDR052C, strain DBF4, hits give low values",0.991
same,normalized growth,"S. cerevisiae deletion strains, locus YDR054C, strain cdc34, hits give low values",0.975
same,normalized growth,"S. cerevisiae deletion strains, locus YDR226W, strain ADK1, hits give low values",0.977
same,normalized growth,"S. cerevisiae deletion strains, locus YDR477W, strain SNF1, hits give low values",0.945
same,normalized growth,"S. cerevisiae deletion strains, locus YER123W, strain YCK3, hits give low values",0.931
same,normalized growth,"S. cerevisiae deletion strains, locus YER133W, strain GLC7, hits give low values",0.948
same,normalized growth,"S. cerevisiae deletion strains, locus YFL009W, strain cdc4, hits give low values",0.967
same,normalized growth,"S. cerevisiae deletion strains, locus YFL029C, strain CAK1, hits give low values",0.962
same,normalized growth,"S. cerevisiae deletion strains, locus YFR003C, strain YPI1, hits give low values",0.987
same,normalized growth,"S. cerevisiae deletion strains, locus YFR019W, strain FAB1, hits give low values",0.983
same,normalized growth,"S. cerevisiae deletion strains, locus YFR028C, strain CDC14, hits give low values",0.969
same,normalized growth,"S. cerevisiae deletion strains, locus YGR040W, strain KSS1, hits give low values",0.951
same,normalized growth,"S. cerevisiae deletion strains, locus YGR052W, strain FMP48, hits give low values",0.994
same,normalized growth,"S. cerevisiae deletion strains, locus YGR092W, strain DBF2, hits give low values",0.962
same,normalized growth,[9],0.824 (active)
same,normalized growth,"S. cerevisiae deletion strains, locus YHR079C, strain IRE1, hits give low values",0.985
same,normalized growth,"S. cerevisiae deletion strains, locus YHR082C, strain KSP1, hits give low values",0.972
same,normalized growth,"S. cerevisiae deletion strains, locus YHR205W, strain SCH9, hits give low values",0.922
same,normalized growth,"S. cerevisiae deletion strains, locus YIL147C, strain SLN1, hits give low values",0.961
same,normalized growth,"S. cerevisiae deletion strains, locus YJL095W, strain BCK1, hits give low values",0.956
same,normalized growth,"S. cerevisiae deletion strains, locus YJL128C, strain PBS2, hits give low values",0.929
same,normalized growth,"S. cerevisiae deletion strains, locus YJL157C, strain FAR1, hits give low values",0.962
same,normalized growth,"S. cerevisiae deletion strains, locus YJR016C, strain ILV3, hits give low values",0.989
same,normalized growth,"S. cerevisiae deletion strains, locus YJR066W, strain TOR1 (second series), hits give low values",1
same,normalized growth,"S. cerevisiae deletion strains, locus YJR066W, strain TOR1, hits give low values",0.926
same,normalized growth,"S. cerevisiae deletion strains, locus YKL048C, strain ELM1, hits give low values",0.971
same,normalized growth,"S. cerevisiae deletion strains, locus YKL067W, strain YNK1, hits give low values",0.926
same,normalized growth,"S. cerevisiae deletion strains, locus YKL101W, strain HSL1, hits give low values",0.937
same,normalized growth,"S. cerevisiae deletion strains, locus YKL193C, strain SDS22, hits give low values",0.977
same,normalized growth,"S. cerevisiae deletion strains, locus YKL203C, strain TOR2, hits give low values",1.03
same,normalized growth,"S. cerevisiae deletion strains, locus YLR113W, strain HOG1, hits give low values",0.886
same,normalized growth,"S. cerevisiae deletion strains, locus YLR133W, strain CKI1, hits give low values",0.96
same,normalized growth,"S. cerevisiae deletion strains, locus YLR403W, strain SFP1, hits give low values",0.968
same,normalized growth,"S. cerevisiae deletion strains, locus YML070W, strain DAK1, hits give low values",0.94
same,normalized growth,"S. cerevisiae deletion strains, locus YMR001C, strain CDC5, hits give low values",0.959
same,normalized growth,"S. cerevisiae deletion strains, locus YMR205C, strain PFK2 (second series), hits give low values",0.962
same,normalized growth,"S. cerevisiae deletion strains, locus YMR277W, strain FCP1, hits give low values",0.954
same,normalized growth,"S. cerevisiae deletion strains, locus YNL006W, strain LST8, hits give low values",0.978
same,normalized growth,"S. cerevisiae deletion strains, locus YNL020C, strain ARK1, hits give low values",0.965
same,normalized growth,"S. cerevisiae deletion strains, locus YNL161W, strain CBK1, hits give low values",0.977
same,normalized growth,"S. cerevisiae deletion strains, locus YNL183C, strain NPR1, hits give low values",1.01
same,normalized growth,"S. cerevisiae deletion strains, locus YNL207W, strain RIO2, hits give low values",0.985
same,normalized growth,"S. cerevisiae deletion strains, locus YNL222W, strain SSU72, hits give low values",0.965
same,normalized growth,"S. cerevisiae deletion strains, locus YNL307C, strain MCK1 (second series), hits give low values",0.956
same,normalized growth,"S. cerevisiae deletion strains, locus YOL078W, strain AVO1, hits give low values",0.97
same,normalized growth,"S. cerevisiae deletion strains, locus YOL136C, strain PFK27, hits give low values",0.935
same,normalized growth,"S. cerevisiae deletion strains, locus YOR061W, strain CKA2, hits give low values",0.962
same,normalized growth,"S. cerevisiae deletion strains, locus YOR119C, strain RIO1, hits give low values",0.964
same,normalized growth,"S. cerevisiae deletion strains, locus YOR231W, strain MKK1, hits give low values",0.945
same,normalized growth,"S. cerevisiae deletion strains, locus YOR329C, strain SCD5, hits give low values",0.99
same,normalized growth,"S. cerevisiae deletion strains, locus YPL031C, strain PHO85, hits give low values",0.957
same,normalized growth,"S. cerevisiae deletion strains, locus YPL153C, strain RAD53, hits give low values",0.952
same,normalized growth,"S. cerevisiae deletion strains, locus YPL204W, strain HRR25, hits give low values",0.957
same,normalized growth,"S. cerevisiae deletion strains, locus YPL209C, strain IPL1, hits give low values",0.976
same,normalized growth,"S. cerevisiae deletion strains, locus YPL256C, strain CLN2, hits give low values",0.927
same,normalized growth,"S. cerevisiae deletion strains, locus YPR025C, strain CCL1, hits give low values",0.984
same,normalized growth,"S. cerevisiae deletion strains, locus YPR106W, strain ISR1, hits give low values",0.974
same,normalized growth,"S. cerevisiae deletion strains, locus YPR111W, strain DBF20, hits give low values",0.953
same,normalized growth,"S. cerevisiae deletion strains, strain NNK1, hits give low values",0.974
same,normalized growth,"S. cerevisiae deletion strains, strain TSCII, hits give low values",0.97
